The text below walks through data of PubChem BioAssay.

Assay [1] concerns TRPC4 beta (transient receptor potential cation channel C4), mouse. The experiment in a line: TRPC4 cation channel opening, retest – cell-based, Fluo4 calcium, HEK293 TRPC4beta/mu-opioid, duplicates, 10 µM, confirmation (AID 2426). The conditions noted are these: Fluo4 calcium fluorescence, at 10 µM; active compounds read high.
The test system of assay [2] is transient receptor potential cation channel C4 beta (TRPC4), mouse. The experiment in a line: TRPC4 cation channel opening, second retest – cell-based, second round, Fluo4, HEK293 TRPC4beta/mu-opioid, 1 µM, confirmation (AID 2461;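 active means primary screen active and over 50% activation in each of two duplicate runs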). The conditions noted are these: Fluo4 calcium fluorescence, at 1 µM; active compounds read high.
The test system of assay [3] is TRPC4 (transient receptor potential cation channel C4 beta), mouse. The experiment in a line: potentiation of DAMGO EC20 TRPC4 response – cell-based, second round, Fluo-4, HEK293 TRPC4beta/mu-opioid, 1 µM, confirmation (AID 2554;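 active means primary screen hit whose fluorescence ratio, in both repeats, exceeds the weak agonist control mean by 3 SD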). As to conditions: DAMGO EC20, Fluo-4 calcium flux, at 1 µM; active compounds read high.
For assay [4], the system named is TRPC4 beta (transient receptor potential cation channel C4), mouse. The experiment in a line: potentiation of DAMGO EC20 TRPC4 response – cell-based, Fluo-4, HEK293 TRPC4beta/mu-opioid, confirmation (AID 2555;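 active means primary screen hit whose calcium fluorescence ratio, in both repeats, exceeds the weak agonist control mean by 3 SD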). As to conditions: DAMGO EC20, Fluo-4 calcium flux, at 10 µM; active compounds read high.
For assay [5], the target named is Short transient receptor potential channel 4 (Mus musculus) (UniProt Q9QUQ5). The experiment in a line: blockers of DAMGO-evoked TRPC4 calcium flux – cell-based, Fluo4, HEK293 TRPC4beta/mu-opioid, confirmation (AID 2636;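 active means calcium signal cut by more than 3 SD below the full-agonist control yet still positive, in both repeats and the earlier primary screen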). The conditions noted are these: at 10 µM; active compounds read high.
Short transient receptor potential channel 4 (Mus musculus), sequence (Q9QUQ5 whole entry, looked up): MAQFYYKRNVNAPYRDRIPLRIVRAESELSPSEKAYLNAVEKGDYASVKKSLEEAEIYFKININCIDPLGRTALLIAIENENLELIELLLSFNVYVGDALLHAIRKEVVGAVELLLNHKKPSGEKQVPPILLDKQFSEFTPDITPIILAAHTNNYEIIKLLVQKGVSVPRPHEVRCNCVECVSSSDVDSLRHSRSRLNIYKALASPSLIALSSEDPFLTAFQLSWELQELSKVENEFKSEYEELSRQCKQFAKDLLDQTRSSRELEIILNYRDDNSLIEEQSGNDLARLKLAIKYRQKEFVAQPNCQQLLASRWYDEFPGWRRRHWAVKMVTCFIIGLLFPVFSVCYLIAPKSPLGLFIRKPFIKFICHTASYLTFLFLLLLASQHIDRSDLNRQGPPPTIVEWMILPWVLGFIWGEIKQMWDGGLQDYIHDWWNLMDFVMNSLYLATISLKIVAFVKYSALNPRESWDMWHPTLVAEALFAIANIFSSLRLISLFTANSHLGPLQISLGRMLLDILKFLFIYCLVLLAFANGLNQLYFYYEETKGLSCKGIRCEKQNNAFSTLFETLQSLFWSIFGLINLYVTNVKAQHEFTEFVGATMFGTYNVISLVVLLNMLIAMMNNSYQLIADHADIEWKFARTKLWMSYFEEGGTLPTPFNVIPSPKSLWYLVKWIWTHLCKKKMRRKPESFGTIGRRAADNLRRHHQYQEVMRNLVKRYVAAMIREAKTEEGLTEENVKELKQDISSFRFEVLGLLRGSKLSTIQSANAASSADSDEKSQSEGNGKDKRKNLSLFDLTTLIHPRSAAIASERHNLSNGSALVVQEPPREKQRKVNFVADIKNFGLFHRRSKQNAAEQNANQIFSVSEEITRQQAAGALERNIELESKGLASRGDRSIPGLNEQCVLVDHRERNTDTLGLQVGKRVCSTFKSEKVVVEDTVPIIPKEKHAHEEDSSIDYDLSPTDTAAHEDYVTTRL
For assay [6] the target is unchanged. The assay is described as follows: blockers of DAMGO-evoked TRPC4 calcium flux – cell-based, second round, Fluo4, HEK293 TRPC4beta/mu-opioid, 1 µM, confirmation (AID 2637;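 active means calcium signal ratio cut to more than 3 SD under the fully stimulated control mean yet still positive, in both repeats and the primary screen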;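 on inhibition: percent of integrated ratio relative to wells lacking test compound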). The conditions noted are these: at 1 µM; active compounds read high.
Assay [7] has the same target. The experiment in a line: calcium entry via TRPC4 opening agents – cell-based, HEK293 TRPC4/mu-opioid, Fluo-4 calcium, dose response (AID 434937;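 active means primary screen activator hit with a dose response curve and TRPC4 channel activation at any tested dose; inactive means no activation, no dose response, or not a primary hit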).
Assay [8] has the same target. The experiment in a line: potentiation of DAMGO-evoked TRPC4 calcium signal – cell-based, HEK293 TRPC4/mu-opioid, Fluo-4 calcium, EC20 DAMGO, dose response (AID 434941;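 active means earlier screen potentiator hit that boosts the TRPC4 ion channel at some dose, with a dose response; inactive means no potentiation, no dose response, or not a prior hit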;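 further: calcium entry triggered by an EC20 dose of DAMGO at the co-expressed mu-opioid receptor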).
Assay [9] deals with Short transient receptor potential channel 6 (Mus musculus) (UniProt Q61143). The assay is described as follows: TRPC6 blockade by TRPC4 inhibitor hits – cell-based, HEK293, membrane potential dye, duplicate, selectivity assay for TRPC4 inhibitor project, confirmation (AID 434948;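 active means active in primary screen and both duplicates, each dropping signal beyond three positive-control SD with fluorescence still positive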). The conditions noted are these: HEK293 TRPC6, membrane potential dye fluorescence, at 10 µM, stimulated with maximal-effect acetylcholine; active compounds read high.
Short transient receptor potential channel 6 (Mus musculus), sequence (Q61143 whole entry, looked up): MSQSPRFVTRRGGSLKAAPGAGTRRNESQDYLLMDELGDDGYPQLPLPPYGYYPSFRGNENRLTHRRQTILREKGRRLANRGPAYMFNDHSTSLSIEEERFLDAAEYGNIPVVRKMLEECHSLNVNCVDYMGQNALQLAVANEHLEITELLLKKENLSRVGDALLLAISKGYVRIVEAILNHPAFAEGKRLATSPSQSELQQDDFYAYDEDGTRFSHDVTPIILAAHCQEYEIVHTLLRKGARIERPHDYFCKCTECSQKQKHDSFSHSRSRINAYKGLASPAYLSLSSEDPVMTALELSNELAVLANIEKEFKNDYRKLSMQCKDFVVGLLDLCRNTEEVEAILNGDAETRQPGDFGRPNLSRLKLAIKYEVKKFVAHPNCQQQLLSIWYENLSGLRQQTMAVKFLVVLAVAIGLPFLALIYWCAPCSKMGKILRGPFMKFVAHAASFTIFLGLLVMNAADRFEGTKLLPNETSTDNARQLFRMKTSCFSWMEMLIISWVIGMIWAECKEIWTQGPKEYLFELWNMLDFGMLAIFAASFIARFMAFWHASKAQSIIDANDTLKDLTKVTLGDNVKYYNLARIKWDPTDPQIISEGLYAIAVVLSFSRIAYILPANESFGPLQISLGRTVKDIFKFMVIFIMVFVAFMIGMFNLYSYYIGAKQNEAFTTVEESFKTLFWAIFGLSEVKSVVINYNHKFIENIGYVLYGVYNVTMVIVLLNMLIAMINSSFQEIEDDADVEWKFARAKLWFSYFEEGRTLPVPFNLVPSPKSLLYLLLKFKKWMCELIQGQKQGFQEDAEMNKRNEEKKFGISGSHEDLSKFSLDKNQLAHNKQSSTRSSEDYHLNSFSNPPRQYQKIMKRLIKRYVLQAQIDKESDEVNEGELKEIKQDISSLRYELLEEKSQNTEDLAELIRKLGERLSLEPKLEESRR

For assay [10] the target is unchanged. The assay is described as follows: TRPC6 opening by TRPC4 activator hits – cell-based, HEK293, membrane potential dye, duplicate, selectivity assay for TRPC4 activator project, confirmation (AID 434950;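 active means membrane potential signal rise above negative control mean plus 3 SD in both duplicates, also active in the earlier TRPC4 screen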). As to conditions: HEK293 TRPC6, membrane potential fluorescence, at 10 µM; activation: active compounds read high; outcome: activation.
Assay [11] shares this target. The assay is described as follows: positive modulators of mouse TRPC6 channel – HEK293 cells, membrane potential dye, duplicate, selectivity assay for TRPC4 potentiator project, confirmation (AID 434952;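 active means compound raising the membrane signal above positive-control mean plus 3 SD in both repeats, and a primary screen hit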). The conditions noted are these: HEK293 TRPC6, membrane potential dye fluorescence, at 10 µM, maximal acetylcholine added after compound; active compounds read high.
Assay [12] concerns the target Short transient receptor potential channel 4 (Mus musculus) (UniProt Q9QUQ5). The assay is described as follows: calcium flux activators in TRPC4/5HT1a cells, counter-screen for TRPC4 activator project, cell-based, second counter screen, HEK293 TRPC4/5HT1a, Fluo-4 (AID 434977;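 active means calcium signal rise above buffer-control mean plus 5 SD in both duplicates, and also a hit in the primary screen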). The conditions noted are these: Fluo-4 calcium flux, at 10 µM; active compounds read high.
The nature of assay [13]: serotonin-gated TRPC4 signal block – cell-based, second counter screen, HEK293 TRPC4/5HT1a, Fluo-4, counter-screen for TRPC4 inhibitor project, confirmation (AID 434978;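 active means primary screen active whose calcium signal fell more than 3 SD beyond the full-serotonin control mean in both duplicate plates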;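 on outcome: serotonin given first at submaximal then at maximal dose after compound preincubation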). As to conditions: Fluo-4 calcium flux, at 10 µM, serotonin added to trigger calcium flux; active compounds read high.
Assay [14] deals with TRPC4 (mouse), co-expressed with 5HT1a in HEK293. The assay is described as follows: enhancement of serotonin-evoked TRPC4 response – cell-based, second counter screen, HEK293 TRPC4/5HT1a, Fluo-4, counter-screen for TRPC4 potentiator project, confirmation (AID 434979;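 active means signal rise over 3 SD above mean of control wells given weak agonist, in both repeats and first screen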). As to conditions: Fluo-4 calcium flux, at 10 µM, serotonin added at its EC20 dose; active compounds read high.
A short description of assay [15]: nonspecific calcium rise without TRPC4 – cell-based, HEK293 mu-opioid receptor line, counter-screen for TRPC4 activator project, confirmation (AID 449723;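 active means hit in primary screen, with calcium signal over 5 SD above buffer well mean in both duplicates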;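 further: counter screen cells carry the mu-opioid receptor alone and lack TRPC4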). As to conditions: HEK293 mu-opioid cells, Fluo-4 calcium fluorescence, at 10 µM; active compounds read high.
The nature of assay [16]: nonspecific potentiation of DAMGO calcium response – cell-based, HEK293 mu-opioid receptor line, counter-screen for TRPC4 allosteric potentiator project, confirmation (AID 449724;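 active means calcium signal rise more than 3 SD above the low-dose agonist control mean, in both duplicate plates and the primary screen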;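 further: HEK293 cells carrying mu-opioid receptor only with no TRPC4 channel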). The conditions noted are these: HEK293 mu-opioid receptor cells, Fluo-4 calcium flux, at 10 µM, compound added before EC20 DAMGO stimulus; active compounds read high.

For part of these data: Measured potencies and affinities stand elsewhere. Calls of active or inactive are those of the source.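 How the source made its calls, unless noted: active means fluorescence ratio normalized to control raised more than 50% in primary screen plus both repeat runs; inactive means the rest.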

As for `O=C(CCc1ccccc1)Nc1ccnn1C1CCN(C/C=C/c2ccccc2)CC1`, the result in assay [1], in assay [2], in [3], in [4], in assay [5] and in [6] was inactive. In addition, the result in [7], in assay [8], in assay [9], in assay [10], in assay [11] and in assay [12] was inactive. Besides, the outcome in assay [14], in assay [15] and in [16] was inactive. The inhibition in assay [13] is 17.3% (active).
Take `Oc1c(CN2CCCCC2)cc(Br)c2cccnc12`: the outcome in assay [1], in [2], in [3], in assay [4], in assay [6] and in assay [7] was inactive. Also, the result in assay [8], in assay [9], in [10], in assay [11], in assay [12] and in [14] was inactive. The outcome in assay [15] and in [16] was inactive. For the same compound, the inhibition in [5] was 93% (active); in [13], 4.44% (active).
In the case of `Cc1ccc(NC(=O)CSCC(=O)OCc2cc(=O)oc3cc(O)ccc23)c(C)c1`, the outcome in assay [1], in assay [2], in [3], in assay [4], in assay [6] and in assay [7] was inactive. Moreover, the outcome in assay [8], in assay [9], in assay [10], in assay [11], in assay [12] and in assay [13] was inactive. In addition, the result in assay [14], in [15] and in assay [16] was inactive. The inhibition in assay [5] was 80% (active).
As to `Cc1cccc(Cn2c(C(C)(C)C)cc3cccnc32)c1`, the result in assay [1], in [2], in assay [3], in assay [4], in assay [7] and in [8] was inactive. Besides, the compound was called inactive in assay [10], in assay [11], in assay [12], in assay [14], in assay [15] and in [16]. The inhibition was 95% (active) in [5], 72% (active) in assay [6], 59.5% (active) in assay [9] and 19.4% (active) in assay [13].
In the case of `Cc1nn(C(=O)CNS(=O)(=O)c2ccccc2)c(C)c1Sc1ccc(Cl)cc1`, the outcome in assay [1], in assay [2], in assay [3], in [4], in [7] and in assay [8] was inactive. The compound was classed as inactive in assay [10], in assay [11], in assay [12], in [14], in assay [15] and in assay [16]. The inhibition in [5] is 89% (active); in assay [6] it was 62% (active); in assay [9], 52.5% (active); in assay [13], 11.3% (active).
As to `CCCCCCCCCCCCOC(=O)C[N+](C)(C)C`, the result in assay [1], in assay [2], in assay [3], in assay [4], in [5] and in assay [6] was inactive. The outcome in assay [7], in assay [8], in [9], in [10], in [11] and in assay [12] was inactive. In addition, the outcome in assay [14], in [15] and in [16] was inactive. Further, the inhibition in [13] is 37.5% (active).
Consider `O=C(Nc1cccc(Cl)c1)N1CCN2C(=O)c3ccccc3C12c1ccccc1` (stereo not given), for which the outcome in assay [1], in [2], in [3], in [4], in assay [6] and in assay [7] was inactive. In addition, the outcome in assay [8], in [9], in [10], in assay [11], in assay [12] and in assay [13] was inactive. Moreover, the result in assay [14], in assay [15] and in [16] was inactive. The inhibition in assay [5] is 69% (active).
Regarding `CCCCCC[N+](C)(C)CC/C=C1/c2ccccc2Sc2ccc(Cl)cc21`, the result in assay [1], in assay [2], in assay [3], in assay [4], in assay [7] and in assay [8] was inactive. The compound was called inactive in assay [10], in assay [11], in [12], in assay [14], in assay [15] and in [16]. For the same compound, the inhibition in [5] was 83% (active); in assay [6], 61% (active); in assay [9], 42.5% (active); in assay [13] it was 31.8% (active).
On to `CC(C)C(NC(=O)c1ccc(C(C)(C)C)cc1)C(=O)NCC(c1ccccc1)N(C)C` (stereo not given), for which the result in assay [1], in assay [2], in [3], in assay [4], in assay [7] and in assay [8] was inactive. The result in [9], in assay [10], in [11], in assay [12], in assay [13] and in [14] was inactive. Besides, the outcome in [15] and in [16] was inactive. The inhibition is 82% (active) in [5] and 70% (active) in assay [6].
Consider `Cc1cccn2c(=O)c(/C=N/O)c(N3CCCC3)nc12`, for which the outcome in assay [1], in assay [2], in assay [3], in assay [4], in assay [7] and in [8] was inactive. The result in assay [9], in [10], in assay [11], in [12], in assay [14] and in [15] was inactive. Also, in assay [16], the outcome was inactive. The inhibition in assay [5] was 57% (active); in [6], 72% (active); in assay [13], 35% (active).
For the compound `CCCn1c(NCc2ccc(C)o2)nc2ccccc21`, the result in assay [1], in assay [2], in assay [3], in assay [4], in assay [6] and in assay [7] was inactive. Further, the outcome in assay [8], in assay [9], in assay [10], in assay [11], in assay [12] and in [14] was inactive. In addition, the outcome in assay [15] and in assay [16] was inactive. For the same compound, the inhibition in assay [5] is 70% (active); in assay [13], 30% (active).
Consider `Cc1ccc(C(C(=O)NC(C)(C)C)N(C(=O)CCC(=O)Nc2ccccn2)c2ccccc2F)cc1` (stereo not given), for which the outcome in assay [1], in [2], in [3], in assay [4], in [6] and in assay [7] was inactive. The result in assay [8], in assay [9], in assay [10], in assay [11], in [12] and in assay [14] was inactive. Further, the outcome in [15] and in assay [16] was inactive. For the same compound, the figures for the inhibition in assay [5] and in [13] were 61% (active) and 28.9% (active), respectively.
In the case of `OCCCNc1c2ccccc2nc2ccccc12`, the outcome in assay [1], in assay [2], in assay [3], in [4], in assay [6] and in [7] was inactive. Moreover, the outcome in [8], in [10], in assay [11], in assay [12], in assay [14] and in assay [15] was inactive. For the same compound, the result in assay [16] was inactive. Besides, the values for the inhibition in [5], in assay [9] and in [13] were 92% (active), 39.5% (active) and 41.8% (active), respectively.
`COc1cc(CNCCc2ccc(F)cc2)ccc1OCc1ccc(Cl)nc1`: the outcome in assay [1], in assay [2], in assay [3], in [4], in assay [6] and in [7] was inactive. For the same compound, the outcome in assay [8], in [10], in [11], in [12], in assay [13] and in assay [14] was inactive. Further, the outcome in assay [15] and in [16] was inactive. For the same compound, the figures for the inhibition in assay [5] and in assay [9] were 84% (active) and 40.5% (active), respectively.
As to `NC(=NC1CCCCC1)c1ccc(Cl)cc1`, the result in assay [1], in assay [2], in assay [3], in [4], in [7] and in [8] was inactive. Also, the result in assay [9], in [10], in [11], in [12], in [14] and in [15] was inactive. Besides, in assay [16], the result was inactive. In addition, the results for the inhibition in assay [5], in assay [6] and in assay [13] were 97% (active), 66% (active) and 22.8% (active), respectively.
